GPR151 activ: activators of human GPR151; PathHunter beta-arrestin GPR151 cells, luminescence; activation, % at 11.2 µM; 1% of 650,000 active; AID 1508602; in the data active = activation above about 4.9%;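 note: 0% = median of compound wells and 100% = cells with positive control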
MITF primary: inhibitors of human MITF | O75030 | AlphaScreen MITF homodimerization, bead proximity signal | inhibition, % at 2.6 µM | 0.91% of 650,000 active; in the data active = inhibition above about 50%;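 note: 0% = vehicle wells with protein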
TEAD-YAP inh: TEAD-YAP interaction inhibition; HEK-TIYL cells, TEAD-Gal4/YAP UAS-luciferase luminescence; inhibition, % at 9.12 µM; 1.4% of 640,000 active; in the data active = inhibition above about 32%;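 note: 0% = median of test compound wells and 100% = reference inhibitor wells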
FBW7 act: human FBW7 E3 ligase activation, primary screen. AlphaScreen FBW7–phospho-cyclin E peptide binding, activator screen. normalized activity (activation), % at 26.1 µM. 0.13% of 650,000 active. AID 1259310; in the data active = normalized activity above about 1.9%;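 note: purified mutant Fbw7 with reduced substrate affinity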
MITF confirm: human MITF inhibition, confirmation; inhibition, % at 2.6 µM; AlphaScreen MITF homodimerization, biotin/His-MITF beads; AID 1259372; shares compounds with MITF primary; 16% of 4,700 active;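 active = inhibition above a cutoff derived from the DMSO control wells, cut at about 28% in these data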;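 note: 0% = MITF dimer wells with DMSO only; inhibitors lower the bead chemiluminescence by keeping MITF from dimerizing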
AS interf DR: counter-screen: compounds optically interfering with AlphaScreen | IC50, µM | AID 1259373 | shares compounds with MITF primary | 6% of 480 active | AlphaScreen optical interference counterscreen, cell-free; call rule not given here
AlphaScreen intf2: AlphaScreen optical interference, counter-screen; shares compounds with MITF primary; LysRS AlphaScreen counterscreen, signal interference, triplicate; inhibition, % at 2.6 µM; 7.6% of 4,700 active; AID 1259376;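 active = inhibition above a cutoff derived from the DMSO control wells, cut at about 30% in these data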
An asterisk follows results filed as active; / = no result given; ! = repeats disagree. A selection: hits, their analogues and other compounds. The true share with any hit is near 3.4%.

SMILES	GPR151 activ	MITF primary	TEAD-YAP inh	FBW7 act	MITF confirm	AlphaScreen intf2	others
O=C(Cn1cc(C(=O)c2ccc(Cl)cc2)c(=O)c2cc(F)ccc21)Nc1ccc(F)cc1	0	1	3	0	/	/
COC(=O)c1sc(NC(=O)CSc2nc3ccccc3cc2C)nc1C	-1	21	-20	0	/	/
O=C(/C=C/c1ccco1)ON1C(=O)c2ccccc2C1=O	0	56*	-3	0	35*	1	AS interf DR=>6.5
O=C(c1c(F)cccc1Cl)N1CCN(c2ccc(-c3ccncc3)nn2)CC1	1	20	-15	0	/	/
CC1CCN(C(=O)CN2C(=O)NC(Cc3ccccc3)(Cc3ccccc3)C2=O)CC1	-2	4	6	0	/	/
Nc1ccc2c(c1)C(=O)N(c1ccc3ccccc3c1)C2=O	2	-11	-48	1	/	/
Cc1nc2ccccn2c1-c1csc(Nc2ccc(O)cc2)n1	2	-1	31	0	/	/
COc1ccc(C(=O)Nc2ccc3sc(C)nc3c2)cc1	-1	9	-23	0	/	/
O=C(O)CNCc1nc2ccccc2[nH]1	-1	81*	-4	-2	76*	100*
Clc1cc(Cl)c(OCCCN2CCNCC2)c(Cl)c1	2	56*	-4	-1	-10	-2
COc1c(Cl)cc(Cl)cc1C=NC(=O)CC#N	2	24	-15	0	/	/
O=S(=O)(c1ccc(Cl)cc1)N1CCN(Cc2cccc(F)c2)CC1	-1	64*	-7	0	-2	7
COc1ccc(NC(=O)NNC(=O)c2cc(C3CC3)nc3ccccc23)c(OC)c1	1	61*	-2	0	6	20
COc1ccc(CCNC(=O)c2cc(Nc3ccnn3C)nc3ccccc23)cc1	-2	69*	-4	0	0	-2
Cc1nc(NCCCN2CCOCC2)c2c3c(sc2n1)CCC3	0	9	9	0	/	/
COc1ccc(CN2CCN(C3CCCC3)CC2)c(OC)c1OC	1	52*	-3	0	1	9
CN(Cc1ccccc1)C1CCN(Cc2cccnc2)CC1	3	72*	-7	0	-3	-1
O=C1O[C@H](C(O)CO)C(O)=C1O (stereo partly drawn)	-1	76*!	0	0	47*	2	AS interf DR=>6.5
O=C(O)c1ccc(CS(=O)(=O)c2ccccc2)o1	0	56*	6	-1	74*	14	AS interf DR=>6.5
Cc1nc(N2CCN(c3ccccc3)CC2)nc2c1C(=O)CC(c1ccco1)C2 (stereo not drawn)	-1	17	6	1	/	/
Cc1cc(OCCCN2CCN(C)CC2)cc(C(C)C)c1	0	70*	-1	0	11	23
CCN1CCN(C(c2ccc3ncccc3c2)c2nnnn2C(C)(C)C)CC1 (stereo not drawn)	1	10	0	0	/	/
Cc1ccccc1C(OCC(O)CNCc1ccccn1)c1ccccc1 (stereo not drawn)	2	51*	-7	-1	13	33*
O=C(CC1(O)C(=O)N(CCc2ccccc2)c2ccccc21)c1ccc2c(c1)CCCC2 (stereo not drawn)	1	15	5	1	/	/
Cc1ccc(OCCCn2cncn2)c(I)c1	0	54*	-9	0	-13	-5
SMILES	GPR151 activ	MITF primary	TEAD-YAP inh	FBW7 act	MITF confirm	AlphaScreen intf2	others
c1ccc(C2c3[nH]c4ccccc4c3CCN2Cc2cnc(N3CCOCC3)s2)nc1 (stereo not drawn)	0	-6	32	0	/	/
O=C(CCNS(=O)(=O)c1ccc(Br)s1)N1CCc2ccccc2C1	-1	-10	-6	0	/	/
Cc1ccc(-c2cnc(NCc3cccc([N+](=O)[O-])c3)n2C)cc1	0	65*	7	0	-2	-2
Nc1nnc(SCC(=O)NCCCCNC(=O)CSc2nnc(N)s2)s1	1	-1	-2	0	/	/
COCC(=O)N1CCC(Oc2ccc(C(=O)NCCc3ccccc3)cc2)CC1	1	-5	28	0	/	/
COc1ccc(CNC(=O)N2CCN(CC(=O)c3ccco3)CC2)cc1OC	0	54*	-10	0	13	20
O=C(O)c1ccccc1-c1ccc(/C=C/[N+](=O)[O-])o1	1	81*	2	-1	73*	-7	AS interf DR=>6.5
O=C(/C=C/c1ccco1)NCCCCNC(=O)/C=C/c1ccco1	0	57*	-29	0	71*	8	AS interf DR=>6.5
NC(=O)CSc1nc2nccnc2c(=O)n1Cc1ccccc1	0	0	1	0	/	/
Cc1[nH]c(=O)[nH]c1C(=O)CCCCC(=O)OCC(=O)Oc1ccc2ccccc2c1	1	112*	-6	-1	111*	98*

Bioassay records: PubChem BioAssay, The Scripps Research Institute Molecular Screening Center
